37 compounds from PubChem BioAssay (NCATS) can be followed below.

Records with an inconclusive call do not appear. Active and inactive are the calls of the source. The call rests on the fitted dose curve; in most records, active means well fitted curve in the direction sought with a large enough effect; inconclusive means small, poorly fitted or top-dose-only effect, or another doubt; inactive means no such curve, though single readings can be large; an effect the other way counts as inactive or inconclusive.

The target of assay [1] is Protein phosphatase 1D (Homo sapiens) (UniProt O15297). The assay is described as follows: RapidFire Mass Spectrometry qHTS Assay for Modulators of WT P53-Induced Phosphatase 1 (WIP1) (AID 1347424).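 Further: amount of dephosphorylated VEPPL-S-QETFS peptide product formed by WIP1.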 The following applies: WIP1 dephosphorylation of phosphopeptide, RapidFire MS; series mostly up to 63 µM. Put shortly: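 WIP1 (10 nM final) was preincubated 1 h at room temperature with compounds in Tris-HCl pH 7.5, 30 mM MgCl2, TCEP, EGTA, BSA; 2 uM VEPPL-pS-QETFS phosphopeptide was added for 5 min, quenched with formic acid, and dephosphorylated product quantified by RapidFire MS.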
Chain of Protein phosphatase 1D (Homo sapiens) (O15297 whole entry, looked up): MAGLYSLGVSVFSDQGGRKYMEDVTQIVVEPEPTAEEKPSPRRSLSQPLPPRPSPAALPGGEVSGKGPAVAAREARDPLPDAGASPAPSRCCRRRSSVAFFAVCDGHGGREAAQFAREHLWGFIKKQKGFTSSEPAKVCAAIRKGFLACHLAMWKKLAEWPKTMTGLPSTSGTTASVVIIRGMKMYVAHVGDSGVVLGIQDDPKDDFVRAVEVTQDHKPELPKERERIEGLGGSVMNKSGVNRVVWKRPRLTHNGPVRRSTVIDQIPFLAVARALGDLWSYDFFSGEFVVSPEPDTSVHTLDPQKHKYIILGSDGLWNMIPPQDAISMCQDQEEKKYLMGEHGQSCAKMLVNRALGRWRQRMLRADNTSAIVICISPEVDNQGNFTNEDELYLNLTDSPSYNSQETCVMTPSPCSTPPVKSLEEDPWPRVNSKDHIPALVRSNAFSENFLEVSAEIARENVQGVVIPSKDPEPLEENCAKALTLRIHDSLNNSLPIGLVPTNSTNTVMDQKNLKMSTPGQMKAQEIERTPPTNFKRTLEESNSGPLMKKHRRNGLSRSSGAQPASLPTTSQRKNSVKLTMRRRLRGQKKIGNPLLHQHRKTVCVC
(Quantitative high-throughput screening tests each substance at several concentrations.)

Assay [2] has the same target. Put plainly: Rhodamine-PBP qHTS Assay for Modulators of WT P53-Induced Phosphatase 1 (WIP1) (AID 1347425). Conditions: recombinant WIP1, Rhodamine-PBP phosphate fluorescence, real-time; series mostly up to 57.5 µM. Put shortly: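 WIP1 (5 nM final) was preincubated with compound for 1 hour at room temperature. It then dephosphorylated 10 uM VEPPL-pS-QETFS peptide in Tris-HCl pH 7.5 with 30 mM MgCl2. Released Pi was detected by 10 uM Rh-PBP fluorescence (ex 525/em 598 nm) read at 1-min intervals for 11 min, as delta f1 - f0.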

Assay [3] can be described thus: Primary qHTS for inhibitors of La Crosse Virus (LACV) - induced cell death in SH-SY5Y cells (AID 1508616).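 Further: top concentration of the series differs between compounds; higher means more rescue of cells from virus-induced death.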 The following applies: SH-SY5Y LACV cytopathicity rescue, ATP luminescence, 6 d; series mostly up to 4.29 µM. The method, boiled down: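 Luminescent ATP readout (ATPLite 1step, 5 min room temperature) measured rescue from LACV-induced death after 6 days of infection at 0.01 MOI; normalized to infected DMSO wells and uninfected DMSO wells.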

For assay [4], the target named is Calcium and integrin-binding protein 1 (Homo sapiens) (UniProt Q99828). The assay is described as follows: Primary qHTS for Identification of Calcium Integrin Binding Protein 1 (CIB1) Competitor (AID 1508620). Further: potency means the concentration at half of the fitted maximal effect. The following applies: CIB1-GST / FITC-alphaIIb peptide fluorescence polarization; series mostly up to 114 µM. The method, boiled down:
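Fluorescence polarization competition: CIB1-GST (1 uM final) preincubated with compound 15 min at room temperature, then FITC-labeled alphaIIb peptide (100 nM final) added for another 15 min. Polarization read at Ex 480/Em 540.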

Assay [5] is described as follows: Counterscreen qHTS for small molecule stabilizers of the endoplasmic reticulum resident proteome: GLuc-NoTag assay (AID 1508627).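 Further: SH-SY5Y cells given compound then 100 nM thapsigargin to empty ER calcium.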 Conditions: Gaussia luciferase NoTag secretion counterscreen, luminescence, thapsigargin 100 nM for final 4 h; series mostly up to 76.4 µM. Put shortly:
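SH-SY5Y cells stably expressing constitutively secreted GLuc (no SERCaMP tag) were pre-incubated 5 h, treated with compound for 19 h, then 100 nM thapsigargin for 4 h at 37C; medium GLuc read by coelenterazine luminescence.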

The target of assay [6] is Calcium and integrin-binding protein 1 (Homo sapiens) (UniProt Q99828). The assay is described as follows: Confirmatory qHTS for Identification of Calcium Integrin Binding Protein 1 (CIB1) Competitor (AID 1508617). Further: nearly all actives have a fitted effect of over 65% in size. Conditions: CIB1 binding competition assay, biochemical qHTS; series mostly up to 114 µM. Put shortly: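 FP competition: CIB1-GST (1 uM final) in 5 mM HEPES pH 7.4, 125 mM NaCl, 5 mM CaCl2, 0.01% Tween20 preincubated 15 min RT with compounds (up to 114 uM), then FITC-alphaIIb peptide (100 nM), 15 min RT; Ex 480/Em 540.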
Chain of Calcium and integrin-binding protein 1 (Homo sapiens) (Q99828 whole entry, looked up): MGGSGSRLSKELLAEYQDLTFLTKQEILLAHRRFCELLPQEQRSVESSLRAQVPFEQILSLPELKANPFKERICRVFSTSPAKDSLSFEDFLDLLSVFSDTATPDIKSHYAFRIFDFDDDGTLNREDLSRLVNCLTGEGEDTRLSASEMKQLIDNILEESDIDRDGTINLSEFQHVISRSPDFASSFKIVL

As to `CC(=O)N1CCN(c2ccc(O)cc2)CC1`, the Potency result in assay [1] and in assay [4] was “inactive” in each case. Also, the result in assay [2] and in assay [3] was inactive.
With `O=C1NC2CCCCN2C12CCN(CCCN1c3ccccc3CCc3ccc(Cl)cc31)CC2` (configuration not stated), the Potency entry in assay [1] and in assay [4] was “inactive” each time. For the same compound, the result in assay [2] and in assay [3] was inactive.
With `O=C(CCCCCCCCC#CI)Oc1ccccc1`, the Potency entry in assay [1] and in assay [4] was “inactive” each time. Besides, the outcome in assay [2] and in assay [3] was inactive.
For `O=C(O)C1CCC1`, the Potency result in assay [1] and in assay [4] was “inactive” each time. Besides, the outcome in assay [2] and in assay [3] was inactive.
For the compound `CCC[C@H](N[C@@H](C)C(=O)N1[C@H](C(=O)O)C[C@@H]2CCCC[C@@H]21)C(=O)OCC`, the Potency result in assay [1] and in assay [4] was “inactive” each time. The result in assay [2] and in assay [3] was inactive.
As for `Nc1ccc2cc3ccc(N)cc3nc2c1`, the Potency entry in assay [1] was “inactive”. Besides, the outcome in assay [2] and in assay [3] was inactive. Moreover, the Potency in assay [4] was 2240 nM (active).
As to `COc1cc(C(=O)NC2CCCNC2)cc(OC)c1OC` (configuration not stated), the Potency entry in assay [1] and in assay [4] was “inactive” throughout. Besides, the result in assay [2] and in assay [3] was inactive.
Take `COc1ccc(/C(C)=C/C(=O)O)c(OC)c1`: the Potency result in assay [1] and in assay [4] was “inactive” in each case. Also, the outcome in assay [2] and in assay [3] was inactive.
As to `CCNC(=O)NCCCOc1cccc(CN2CCCCC2)c1`, the Potency entry in assay [1] and in assay [4] was “inactive” in each case. In addition, the result in assay [2] and in assay [3] was inactive.
For `C[C@H](CN1CCCC1)C(=O)c1ccc(C(F)(F)F)cc1`, the Potency entry in assay [1] and in assay [4] was “inactive” throughout. Moreover, the result in assay [2] and in assay [3] was inactive.
Turning to `C[C@@H]1CCC[C@H](C)N1CCCC(O)(c1ccccc1)c1ccccn1` (some centres not stated), the Potency result in assay [1] and in assay [4] was “inactive” throughout. For the same compound, the outcome in assay [2] and in assay [3] was inactive.
As to `CCOC(=O)NNc1nncc2ccccc12`, the Potency entry in assay [1] and in assay [4] was “inactive” each time. For the same compound, the result in assay [2] and in assay [3] was inactive.
Turning to `[O-][n+]1cccc(/C(Cl)=N/OC[C@@H](O)CN2CCCCC2)c1`, the Potency result in assay [1] and in assay [4] was “inactive” in each case. Further, the outcome in assay [2] and in assay [3] was inactive.
Turning to `Cc1cccc(OCC(O)CNC(C)(C)C)c1C` (configuration not stated), the Potency entry in assay [1] and in assay [4] was “inactive” each time. Besides, the result in assay [2] and in assay [3] was inactive.
`CC(C)OP(=O)(CP(=O)(OC(C)C)OC(C)C)OC(C)C`: the Potency entry in assay [1] and in assay [4] was “inactive” throughout. Also, the outcome in assay [2] and in assay [3] was inactive.
Turning to `N#CC1(c2ccc(F)cc2)CCC(=O)CC1`, the Potency entry in assay [1] and in assay [4] was “inactive” throughout. For the same compound, the result in assay [2] and in assay [3] was inactive.
On to `CCCCCC[C@@H](CCC)C(=O)O`, for which the Potency result in assay [1] and in assay [4] was “inactive” throughout. In addition, the result in assay [2] and in assay [3] was inactive.
Regarding `COC(=O)c1c(Cl)c(Cl)c(C(=O)OC)c(Cl)c1Cl`, the Potency entry in assay [1], in assay [4] and in assay [5] was “inactive” throughout. In addition, the outcome in assay [2] and in assay [3] was inactive.
Consider `CC(C)OC(=O)c1cc2c(OCC(O)CNC(C)(C)C)cccc2[nH]1` (configuration not stated), for which the Potency result in assay [1], in assay [4] and in assay [5] was “inactive” each time. Also, the outcome in assay [2] and in assay [3] was inactive.
In the case of `Nc1ccc([N+](=O)[O-])c(C(F)(F)F)c1`, the Potency entry in assay [1] and in assay [4] was “inactive” throughout. The outcome in assay [2] and in assay [3] was inactive.
For `CC(C)C[C@@H]1[C@H](c2ccccc2)OC(=O)N1CCCN1CCCCCC1`, the Potency entry in assay [1], in assay [4] and in assay [5] was “inactive” throughout. Further, the result in assay [2] and in assay [3] was inactive.
As for `Cc1ccc2c(Cl)cc(Cl)c(O)c2n1`, the Potency entry in assay [1] and in assay [4] was “inactive” throughout. Further, the result in assay [2] and in assay [3] was inactive.
Turning to `CNC(=O)c1cnn(-c2nc(N)c3ncn([C@@H]4O[C@H](CO)[C@@H](O)[C@H]4O)c3n2)c1`, the Potency result in assay [1] and in assay [4] was “inactive” each time. Besides, the outcome in assay [2] and in assay [3] was inactive.
Turning to `O=[N+]([O-])c1nccn1CO[C@@H](CO)[C@H](O)CO`, the Potency result in assay [1] and in assay [4] was “inactive” in each case. Further, the result in assay [2] and in assay [3] was inactive.
In the case of `Cc1ncc(CO)c(CO)c1O`, the Potency result in assay [1] and in assay [4] was “inactive” each time. For the same compound, the outcome in assay [2] and in assay [3] was inactive.
In the case of `O=C(O)CCC(=O)OC[C@@H](NC(=O)C(Cl)Cl)[C@H](O)c1ccc([N+](=O)[O-])cc1`, the Potency entry in assay [1] and in assay [4] was “inactive” each time. Also, the outcome in assay [2] and in assay [3] was inactive.
In the case of `CC(=O)Nc1ccn(C2COC(COC(=O)c3ccccc3)O2)c(=O)n1` (configuration not stated), the Potency result in assay [1] and in assay [4] was “inactive” each time. For the same compound, the outcome in assay [2] was inactive.
Take `CCOC(=O)c1ccc(O)c(O)c1`: the Potency entry in assay [1], in assay [4] and in assay [5] was “inactive” throughout. Further, the outcome in assay [2] and in assay [3] was inactive.
Consider `COc1c(C)c2c(c(O)c1C/C=C(\C)CCC(=O)OCCN1CCOCC1)C(=O)OC2`, for which the Potency result in assay [1] and in assay [4] was “inactive” throughout. In addition, the result in assay [2] was inactive.
Turning to `C1=CC2C3C=CC(C3)C2C1` (configuration not stated), the Potency entry in assay [1] and in assay [4] was “inactive” each time. Besides, the result in assay [2] and in assay [3] was inactive.
In the case of `CN(C)CCN1CCN(c2cccc(Cl)c2)C1=O`, the Potency result in assay [1] and in assay [4] was “inactive” in each case. The outcome in assay [2] and in assay [3] was inactive.
With `CN1CCC(N(Cc2cccs2)c2ccccc2)CC1`, the Potency result in assay [1], in assay [6] and in assay [5] was “inactive” in each case. Moreover, in assay [2], the result was inactive.
Take `Cc1nc2n(c(=O)c1CCN1CCC(C(=O)c3ccc(F)cc3)CC1)CCS2`: the Potency entry in assay [1], in assay [4] and in assay [5] was “inactive” throughout. The outcome in assay [2] and in assay [3] was inactive.
For `OC[C@]1(O)OC[C@@H](O)[C@H](O)[C@@H]1O`, the Potency result in assay [1] and in assay [4] was “inactive” throughout. Besides, the outcome in assay [2] and in assay [3] was inactive.
As for `CCCCCCCCCCCCCCCCCCN(C)C`, the Potency entry in assay [1] and in assay [4] was “inactive” throughout. Also, the result in assay [2] and in assay [3] was inactive.
For `O=C1CC(c2ccc(Cl)cc2)CC(=O)N1`, the Potency entry in assay [1], in assay [4] and in assay [5] was “inactive” each time. In addition, the result in assay [2] and in assay [3] was inactive.
As to `CCCCNc1ccc(C(=O)OCCN(CC)CC)cc1`, the Potency entry in assay [1] and in assay [4] was “inactive” each time. The outcome in assay [2] and in assay [3] was inactive.
